In ChEMBL document CHEMBL4888484, “Replenishing the malaria drug discovery pipeline: Screening and hit evaluation of the MMV Hit Generation Library 1 (HGL1) against asexual blood stage Plasmodium falciparum ,using a nano luciferase reporter read-out” (2022):
The campaign covered roughly 150,000 compounds. About 540 (0.36%) showed an effect of 50% or more. Shown is part of a subset that was picked to be rich in strong results.

The compounds below were run on Plasmodium falciparum (assay: Primary screen in NF54 nanoGlo assay, in single point, at 2uM, 72h; a lower Z score goes with more inhibition). Settings: timepoint 72 hour.
Type: functional, Erythrocyte

Going from `Cc1c(C(=O)[C@H](C#N)c2nnc(N3CCOCC3)n2-c2ccccc2)nnn1-c1ccc(F)cc1` to `Cc1nnc([C@@]23COC[C@@H]2CN(C(=O)c2cccc4[nH]ccc24)C3)o1`, the “% Inhibition” value falls from -7% to -10%.

First: COc1ccccc1CN1Cc2ccccc2O[C@@H](C)C1=O
Second: COc1ccccc1CN1COc2cc3c(cc2C1)OCO3
The “% Inhibition” value of the first is lower: -5% for the first, 56% for the second.

Compared with `Cc1ccc(N2COc3cc4c(cc3C2)OCO4)cc1C`, `Cc1ccc(N2C(=O)C3C4C=CC(C4=C4CCCCC4)C3C2=O)cc1Cl` (stereo not given) is lower in “% Inhibition” value: -10% for the first, -11% for the second.

Going from `CN1CC[C@@]2(CCC1=O)CN(c1ccnc3ccc(Cl)cc13)CCN2C` to `O=C1C2C3C=CC(C3=C3CCCCC3)C2C(=O)N1c1cccc(Cl)c1` (stereo not given), the “% Inhibition” value rises from -4% to 51%.

Going from `O=C(Cn1cnnn1)NCc1ccc2c(c1)CCC2` to `C=CCN(C)C(=O)NCc1ccc(Br)c(F)c1`, the “% Inhibition” value rises from -44% to 2%.

First: COc1cccc(NC(=O)Cn2c(C)ccc(NS(=O)(=O)c3ccc(C)cc3)c2=O)c1
Second: Cc1ccc(S(=O)(=O)Nc2ccc(C)n(CC(=O)NCC(C)C)c2=O)cc1
The “% Inhibition” value of the first is higher: 74% for the first, -22% for the second.

Going from `CCC(C)(C)NC(=O)Cn1c(C)ccc(NS(=O)(=O)c2ccc(C)cc2)c1=O` to `COc1ccc(Nc2nc(COC(=O)Cn3cnc4c3c(=O)n(C)c(=O)n4C)cs2)cc1`, the “% Inhibition” value falls from -4% to -6%.

First: COc1ccc(-c2cn3c(C(=O)N4CCNC(=O)C4)csc3n2)cc1F
Second: Cc1cc2c(=O)c(C(=O)c3ccncc3)cn(CC(=O)NC3CCCCC3)c2cc1F
The “% Inhibition” value of the first is lower: -19% for the first, -1% for the second.

Going from `CN1CC[C@H](c2nc3cc(F)ccc3[nH]2)C1` to `CCOC(=O)c1cn(CC2CCCCC2)c2nc(C)ccc2c1=O`, the “% Inhibition” value rises from -1% to 23%.

Compared with `Cc1noc2ncnc(N3CCCC[C@H]3c3nccs3)c12`, `CCOC(=O)c1cn(CC)c2cc(NC3CCCCC3)c(F)cc2c1=O` is higher in “% Inhibition” value: -7% for the first, 67% for the second.

First: Cc1nc(CC(=O)NC[C@H](O)COc2ccc(F)cc2)cs1
Second: Cc1cc(C)nc(NC[C@H](O)COc2ccc(F)cc2)n1
The “% Inhibition” value of the first is lower: -3% for the first, 5% for the second.

Compared with `CO[C@H]1COCC[C@@H]1NC(=O)c1ccc(C#CC(C)(C)O)o1`, `CC[C@@H](COc1ccccc1)NC(=O)CC1CCNCC1` is higher in “% Inhibition” value: 1% for the first, 9% for the second.

For `Cc1cccc(N2C(=O)C3C4C=CC(C4=C4CCCCC4)C3C2=O)c1` (stereo not given), the “% Inhibition” value was 0%.

Compared with `Cc1c(C(=O)[C@H](C#N)c2nnc(N3CCOCC3)n2-c2ccccc2)nnn1-c1ccc(F)cc1`, `Cc1nnc([C@@]23COC[C@@H]2CN(C(=O)c2cccc4[nH]ccc24)C3)o1` is higher in Z score: 1.18 for the first, 1.33 for the second.

First: COc1ccccc1CN1Cc2ccccc2O[C@@H](C)C1=O
Second: COc1ccccc1CN1COc2cc3c(cc2C1)OCO3
The Z score of the first is higher: 0.61 for the first, -4.75 for the second.

Going from `Cc1ccc(N2COc3cc4c(cc3C2)OCO4)cc1C` to `Cc1ccc(N2C(=O)C3C4C=CC(C4=C4CCCCC4)C3C2=O)cc1Cl` (stereo not given), the Z score falls from 1.51 to 1.34.

First: CN1CC[C@@]2(CCC1=O)CN(c1ccnc3ccc(Cl)cc13)CCN2C
Second: O=C1C2C3C=CC(C3=C3CCCCC3)C2C(=O)N1c1cccc(Cl)c1 (stereo not given)
The Z score of the first is higher: 0.66 for the first, -1.24 for the second.

First: O=C(Cn1cnnn1)NCc1ccc2c(c1)CCC2
Second: C=CCN(C)C(=O)NCc1ccc(Br)c(F)c1
The Z score of the first is higher: 5.16 for the first, -0.18 for the second.

Going from `COc1cccc(NC(=O)Cn2c(C)ccc(NS(=O)(=O)c3ccc(C)cc3)c2=O)c1` to `Cc1ccc(S(=O)(=O)Nc2ccc(C)n(CC(=O)NCC(C)C)c2=O)cc1`, the Z score rises from -9.85 to 3.01.

First: CCC(C)(C)NC(=O)Cn1c(C)ccc(NS(=O)(=O)c2ccc(C)cc2)c1=O
Second: COc1ccc(Nc2nc(COC(=O)Cn3cnc4c3c(=O)n(C)c(=O)n4C)cs2)cc1
The Z score of the first is lower: 0.69 for the first, 0.88 for the second.

First: COc1ccc(-c2cn3c(C(=O)N4CCNC(=O)C4)csc3n2)cc1F
Second: Cc1cc2c(=O)c(C(=O)c3ccncc3)cn(CC(=O)NC3CCCCC3)c2cc1F
The Z score of the first is higher: 2.43 for the first, 0.12 for the second.

Going from `CN1CC[C@H](c2nc3cc(F)ccc3[nH]2)C1` to `CCOC(=O)c1cn(CC2CCCCC2)c2nc(C)ccc2c1=O`, the Z score falls from 0.12 to -2.66.

Going from `Cc1noc2ncnc(N3CCCC[C@H]3c3nccs3)c12` to `CCOC(=O)c1cn(CC)c2cc(NC3CCCCC3)c(F)cc2c1=O`, the Z score falls from 0.7 to -12.03.

First: Cc1nc(CC(=O)NC[C@H](O)COc2ccc(F)cc2)cs1
Second: Cc1cc(C)nc(NC[C@H](O)COc2ccc(F)cc2)n1
The Z score of the first is higher: 0.65 for the first, -0.6 for the second.

Compared with `CO[C@H]1COCC[C@@H]1NC(=O)c1ccc(C#CC(C)(C)O)o1`, `CC[C@@H](COc1ccccc1)NC(=O)CC1CCNCC1` is lower in Z score: -0.19 for the first, -1.66 for the second.

Compound `Cc1cccc(N2C(=O)C3C4C=CC(C4=C4CCCCC4)C3C2=O)c1` (stereo not given) has a Z score of 0.03.
